Test results as given in PubChem BioAssay (EPA / NIEHS).
The source made the active and inactive calls. How the source made its calls: active means hit-call score of the fitted dose curve at least 0.9, where 1 is the maximum; inactive means score below 0.9.

Assays:
Settings in all cases: mRNA level, 48 h; actives raise or lower the signal
[1] = read-out: Ezrin (EZR), EZR (gene 7430); test: LTEA_HepaRG_EZR: Life Technologies and Expression Analysis (LTEA) Assay for Ezrin (EZR) using HepaRG (AID 2283491)
Summary of the method: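 Read-out is EZR transcript level by qRT-PCR, normalized to three housekeeping genes and fitted bidirectionally against the DMSO control. Human HepaRG cells received test chemicals for 48 h at eight half-log concentrations up to 100 uM in 0.5% DMSO.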

[2] = read-out: Cytochrome P450 3A7 (Homo sapiens) (UniProt P24462); test: LTEA_HepaRG_CYP3A7: Life Technologies and Expression Analysis (LTEA) Assay for CYP3A7 using HepaRG (AID 2283492)
Summary of the method: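 Differentiated HepaRG cells in serum-free induction medium exposed 48 h in duplicate to 8-point half-log series from 100 uM top in 0.5% DMSO. CYP3A7 mRNA by qRT-PCR, normalized to ACTB/GAPDH/POLR2A, bidirectional fit versus DMSO.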

CYP3A5 (gene 1577) = test: LTEA_HepaRG_CYP3A5: Life Technologies and Expression Analysis (LTEA) Assay for CYP3A5 using HepaRG (AID 2283493)
Summary of the method: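 HepaRG plated 48 h, switched to serum-free induction medium, chemicals added 48 h (max 100 uM, half-log, 0.5% DMSO). RNA isolated; CYP3A5 by TaqMan qRT-PCR. Gain/loss vs DMSO.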

[3] = read-out: Fatty Acid-Binding Protein 1 (FABP1), FABP1 (gene 2168); test: LTEA_HepaRG_FABP1: Life Technologies and Expression Analysis (LTEA) Assay for Fatty Acid-Binding Protein 1 (FABP1) using HepaRG (AID 2283494)
Summary of the method: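 Differentiated human HepaRG cells exposed 48 h in serum-free induction medium to eight half-log concentrations up to 100 uM (0.5% DMSO), duplicate. FABP1 mRNA by qRT-PCR, normalised to ACTB, GAPDH, POLR2A; bidirectional fitting against DMSO.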

[4] = read-out: Cytochrome P450 4A22 (Homo sapiens) (UniProt Q5TCH4); test: LTEA_HepaRG_CYP4A22: Life Technologies and Expression Analysis (LTEA) Assay for Cytochrome P450 4A22 (CYP4A22) using HepaRG (AID 2283495)
Summary of the method: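 Differentiated HepaRG cells in serum-free induction medium exposed 48 h in duplicate to eight half-log concentrations up to 100 uM in 0.5% DMSO. CYP4A22 mRNA quantified by TaqMan qRT-PCR, normalized to ACTB, GAPDH and POLR2A; bidirectional fit versus DMSO.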

[5] = read-out: Cytochrome P450 7A1 (Homo sapiens) (UniProt P22680); test: LTEA_HepaRG_CYP7A1: Life Technologies and Expression Analysis (LTEA) Assay for Cytochrome P450 7A1 (CYP7A1) using HepaRG (AID 2283496)
Summary of the method: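 HepaRG cells plated 48 h, then switched to serum-free induction medium and exposed in duplicate for 48 h to 8-point half-log series from 100 uM in 0.5% DMSO. CYP7A1 mRNA by qRT-PCR (TaqMan), normalized to ACTB/GAPDH/POLR2A; bidirectional fit versus DMSO.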

[6] = read-out: Glutathione S-Transferase (GSTA2), GSTA2 (gene 2939); test: LTEA_HepaRG_GSTA2: Life Technologies and Expression Analysis (LTEA) Assay for Glutathione S-Transferase (GSTA2) using HepaRG (AID 2283497)
Summary of the method: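 Differentiated human HepaRG cells were exposed in duplicate for 48 h in serum-free induction medium, 8 points from 100 uM top in half-log steps, 0.5% DMSO. GSTA2 mRNA was measured by TaqMan qRT-PCR, normalized to ACTB, GAPDH and POLR2A; bidirectional fit versus DMSO.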

[7] = read-out: Glutamate-cysteine ligase catalytic (GCLC), GCLC (gene 2729); test: LTEA_HepaRG_GCLC: Life Technologies and Expression Analysis (LTEA) Assay for Glutamate-cysteine ligase catalytic (GCLC) using HepaRG (AID 2283498)
Summary of the method: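 Differentiated HepaRG cells exposed 48 h in serum-free induction medium, eight-point half-log series topping at 100 uM in 0.5% DMSO, duplicates. GCLC mRNA by qRT-PCR normalized to ACTB, GAPDH and POLR2A, fitted bidirectionally versus DMSO.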

[8] = read-out: growth arrest and DNA damage 45 (GADD45G), GADD45G (gene 10912); test: LTEA_HepaRG_GADD45G: Life Technologies and Expression Analysis (LTEA) Assay for growth arrest and DNA damage 45 (GADD45G) using HepaRG (AID 2283499)
Summary of the method: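 Differentiated human HepaRG cells, 48 h post-plating, exposed 48 h in serum-free induction medium to 8 half-log concentrations (top 100 uM, 0.5% DMSO) in duplicate. GADD45G mRNA measured by Fluidigm TaqMan qRT-PCR, normalized to ACTB, GAPDH, POLR2A; bidirectional fit versus DMSO.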

[9] = read-out: Glutamate-cysteine ligase regulatory (GCLM), GCLM (gene 2730); test: LTEA_HepaRG_GCLM: Life Technologies and Expression Analysis (LTEA) Assay for Glutamate-cysteine ligase regulatory (GCLM) using HepaRG (AID 2283500)
Summary of the method: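 Cells were plated, cultured 48 h, switched to serum-free induction medium, then dosed in duplicate for 48 h at eight half-log concentrations up to 100 uM. RNA was then profiled by qRT-PCR; gain or loss versus DMSO was fitted.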

[10] = read-out: Glutathione S-transferase M3 (GSTM3), GSTM3 (gene 2947); test: LTEA_HepaRG_GSTM3: Life Technologies and Expression Analysis (LTEA) Assay for Glutathione S-transferase M3 (GSTM3) using HepaRG (AID 2283501)
Summary of the method: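 Differentiated human HepaRG cells were exposed in duplicate for 48 h in serum-free induction medium, 8 points from 100 uM top in half-log steps, 0.5% DMSO. GSTM3 mRNA was measured by TaqMan qRT-PCR, normalized to ACTB, GAPDH and POLR2A; bidirectional fit versus DMSO.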

[11] = read-out: Heat shock 70 kDa protein 1 (HSPA1A), gene 3303; test: LTEA_HepaRG_HSPA1A: Life Technologies and Expression Analysis (LTEA) Assay for Heat shock 70 kDa protein 1 (HSPA1A) using HepaRG (AID 2283502)
Summary of the method: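 Readout is HSPA1A transcript level by microfluidic qRT-PCR, normalized to three housekeeping genes and analysed for gain or loss of signal relative to 0.5% DMSO. Human HepaRG cultures received test chemicals for 48 h at up to 100 uM.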

[12] = read-out: Hypoxia-inducible factor 1-alpha (Homo sapiens) (UniProt Q16665); test: LTEA_HepaRG_HIF1A: Life Technologies and Expression Analysis (LTEA) Assay for Hypoxia-inducible factor 1 (HIF1A) Trancription factor using HepaRG (AID 2283503)
Summary of the method: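 Differentiated HepaRG cells in serum-free induction medium exposed 48 h, in duplicate, to 8-point half-log series from 100 uM in 0.5% DMSO. HIF1A mRNA measured by TaqMan qRT-PCR, normalized to ACTB/GAPDH/POLR2A, fitted bidirectionally versus DMSO.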

[13] = read-out: 3-Hydroxy-3-Methylglutaryl-CoA Synthase 2 (HMGCS2), HMGCS2 (gene 3158); test: LTEA_HepaRG_HMGCS2: Life Technologies and Expression Analysis (LTEA) Assay for 3-Hydroxy-3-Methylglutaryl-CoA Synthase 2 (HMGCS2) using HepaRG (AID 2283504)
Summary of the method: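 Human HepaRG cells in serum-free induction medium were exposed in duplicate for 48 h to 8-point half-log series from 100 uM top in 0.5% DMSO. HMGCS2 mRNA measured by TaqMan qRT-PCR, normalised to ACTB, GAPDH, POLR2A; bidirectional fit versus DMSO.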

[14] = read-out: Insulin Like Growth Factor 1 (IGF1), IGF1 (gene 3479); test: LTEA_HepaRG_IGF1: Life Technologies and Expression Analysis (LTEA) Assay for Insulin Like Growth Factor 1 (IGF1) using HepaRG (AID 2283506)
Summary of the method: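 HepaRG, plated 48 h, then switched to serum-free induction media; test chemical 8-pt half-log from 100 uM (0.5% DMSO), duplicate, 48 h. Lysis in RLT, TaqMan qRT-PCR, norm. ACTB/GAPDH/POLR2A. Bidirectional fit vs DMSO.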

[15] = read-out: Intercellular Adhesion Molecule 1 (ICAM1), ICAM1 (gene 3383); test: LTEA_HepaRG_ICAM1: Life Technologies and Expression Analysis (LTEA) Assay for Intercellular Adhesion Molecule 1 (ICAM1) using HepaRG (AID 2283507)
Summary of the method: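 Differentiated human HepaRG cells in serum-free induction medium exposed 48 h in duplicate to 8 half-log concentrations (top 100 uM, 0.5% DMSO). ICAM1 mRNA quantified by TaqMan qRT-PCR, normalized to ACTB, GAPDH and POLR2A; bidirectional fitting versus DMSO.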

[16] = read-out: Insulin-like growth factor-binding protein 1 (IGFBP1), IGFBP1 (gene 3484); test: LTEA_HepaRG_IGFBP1: Life Technologies and Expression Analysis (LTEA) Assay for Insulin-like growth factor-binding protein 1 (IGFBP1) using HepaRG (AID 2283508)
Summary of the method: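 HepaRG cells, plated 48 h then switched to serum-free induction medium, exposed in duplicate for 48 h to 8-point half-log series from 100 uM in 0.5% DMSO. mRNA measured by qRT-PCR, normalized to ACTB/GAPDH/POLR2A; bidirectional fit versus DMSO.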

[17] = read-out: Interleukin 6 (IL6), IL6 (gene 3569); test: LTEA_HepaRG_IL6: Life Technologies and Expression Analysis (LTEA) Assay for Interleukin 6 (IL6) using HepaRG (AID 2283509)
Summary of the method: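 HepaRG cells exposed in duplicate for 48 h to eight half-log concentrations, top 100 uM, in 0.5% DMSO serum-free induction medium. mRNA measured by qRT-PCR, normalized to ACTB, GAPDH and POLR2A. Bidirectional fit versus DMSO.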

HGF (gene 3082) = test: LTEA_HepaRG_HGF: Life Technologies and Expression Analysis (LTEA) Assay for Hepatocyte Growth Facto (HGF) using HepaRG (AID 2283505)
Summary of the method: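 Differentiated HepaRG cells in serum-free induction medium exposed 48 h in duplicate, 8 half-log concentrations from 100 uM in 0.5% DMSO. HGF mRNA by qRT-PCR, normalised to ACTB, GAPDH, POLR2A; bidirectional fitting.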

[18] = read-out: Interleukin 6 Receptor (IL6R), IL6R (gene 3570); test: LTEA_HepaRG_IL6R: Life Technologies and Expression Analysis (LTEA) Assay for Interleukin 6 Receptor (IL6R) using HepaRG (AID 2283510)
Summary of the method: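 Readout is IL6R transcript level by TaqMan qRT-PCR, normalized to three housekeeping genes and fitted bidirectionally against 0.5% DMSO controls. Human HepaRG cells received chemicals for 48 h in serum-free induction medium, highest concentration 100 uM.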

Measured: AC50

Sequence of Hypoxia-inducible factor 1-alpha (Homo sapiens) (Q16665 whole entry, looked up): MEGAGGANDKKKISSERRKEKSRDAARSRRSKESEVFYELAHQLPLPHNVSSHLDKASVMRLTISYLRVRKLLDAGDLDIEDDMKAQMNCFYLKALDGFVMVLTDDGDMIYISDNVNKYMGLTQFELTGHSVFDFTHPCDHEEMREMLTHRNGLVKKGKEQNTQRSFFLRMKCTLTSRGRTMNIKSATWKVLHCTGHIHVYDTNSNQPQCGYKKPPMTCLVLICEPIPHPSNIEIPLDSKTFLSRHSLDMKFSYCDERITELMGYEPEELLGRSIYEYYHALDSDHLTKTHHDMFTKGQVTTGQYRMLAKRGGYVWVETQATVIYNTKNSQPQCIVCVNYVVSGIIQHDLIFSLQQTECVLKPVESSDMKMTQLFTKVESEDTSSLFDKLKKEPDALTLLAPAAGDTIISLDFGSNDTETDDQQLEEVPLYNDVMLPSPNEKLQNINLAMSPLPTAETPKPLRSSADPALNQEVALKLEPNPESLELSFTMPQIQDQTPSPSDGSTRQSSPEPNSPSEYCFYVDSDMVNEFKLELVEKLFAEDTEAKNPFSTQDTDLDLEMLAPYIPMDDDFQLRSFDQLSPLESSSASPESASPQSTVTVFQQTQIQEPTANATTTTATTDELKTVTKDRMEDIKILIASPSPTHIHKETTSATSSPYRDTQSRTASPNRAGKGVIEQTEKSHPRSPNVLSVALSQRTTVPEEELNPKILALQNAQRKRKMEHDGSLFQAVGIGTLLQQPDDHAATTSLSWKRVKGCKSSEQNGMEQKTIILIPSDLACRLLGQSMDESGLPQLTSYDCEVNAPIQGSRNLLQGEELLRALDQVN
Sequence of Cytochrome P450 3A7 (Homo sapiens) (P24462 whole entry, looked up): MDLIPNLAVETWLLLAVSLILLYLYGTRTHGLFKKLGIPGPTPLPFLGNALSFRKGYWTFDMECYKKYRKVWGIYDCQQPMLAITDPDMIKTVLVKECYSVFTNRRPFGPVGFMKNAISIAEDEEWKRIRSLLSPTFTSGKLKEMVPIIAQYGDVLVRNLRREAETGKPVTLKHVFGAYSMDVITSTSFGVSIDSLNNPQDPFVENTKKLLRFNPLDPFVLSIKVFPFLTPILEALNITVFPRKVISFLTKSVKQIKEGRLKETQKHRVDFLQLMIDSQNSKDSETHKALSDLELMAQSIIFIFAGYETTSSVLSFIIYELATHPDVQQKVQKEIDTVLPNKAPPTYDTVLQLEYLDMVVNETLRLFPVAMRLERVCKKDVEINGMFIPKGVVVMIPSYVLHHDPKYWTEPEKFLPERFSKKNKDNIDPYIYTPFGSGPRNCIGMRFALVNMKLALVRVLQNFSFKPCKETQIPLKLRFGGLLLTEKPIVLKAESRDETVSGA

Fc1ccccc1[C@@H](F)COC1CCC(Nc2ncnc3[nH]ncc23)CC1 (stereo partly drawn)
inactive: [1] | CYP3A5 (gene 1577) | [9]
active: [2] 83.1 µM | [3] 64 µM | [4] 23 µM | [5] 77.1 µM | [6] 37.5 µM | [7] 50 µM | [8] 30 µM | [10] 65.2 µM | [11] 50 µM | [12] 33.1 µM | [13] 45.2 µM | [14] 50 µM | [15] 50 µM | [16] 63.8 µM | [17] 73.7 µM

CCNc1ccccc1
not listed: [11] | [17]
inactive: all other assays above

COc1ccc2sc(C(=O)Nc3nnn[nH]3)c(OC(C)C)c2c1
inactive: [1] | CYP3A5 (gene 1577) | [7] | [9] | HGF (gene 3082) | [14] | [15] | [17] | [18]
active: [2] 87.2 µM | [3] 83.9 µM | [4] 1.17 µM | [5] 96.5 µM | [6] 50 µM | [8] 80.8 µM | [10] 76.2 µM | [12] 72 µM | [13] 86.5 µM | [16] 23.6 µM

CC(C)c1cccc(C(C)C)c1N1C(=O)c2ccc(O)cc2C1=O
active: [2] 87.9 µM | [3] 77.7 µM | [4] 72 µM | [5] 93.3 µM | [13] 80.7 µM | HGF (gene 3082) 93 µM
not listed: [9] | [11]
inactive: all other assays above
